Source: PubChem BioAssay
VP16 counter: counter-screen for ROR gamma inhibitors: Gal4-VP16 reporter. Drosophila S2 Gal4-VP16 UAS-luciferase, luminescence, 20 h. Potency, µM (doses to about 53.6 µM), most hits filed as inhibitors. 3.5% of 310,000 active. AID 2546;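 also: Gal4-VP16 expression switched on by copper sulfate through the metallothionein promoter; nearly all actives have a fitted effect of over 50% in size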
BRCA1 expr up: BRCA1 expression activation; MCF7-BRCA1-FFLuc reporter, luminescence, 48 h; response scale: scaled: vehicle 0%, 10 µM genistein 100%; AID 624202; Potency, µM (titrated, usually from 46.1 µM), hits mostly activators; 1.1% of 380,000 active; also: nearly all actives have a fitted effect of over 80% in size
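Quantitative HTS in MCF7 cells stably reporting BRCA1 expression via firefly luciferase. Compound treatment lasts 48 h at 37 °C in phenol-red free MEM. Activation is expressed relative to genistein at 10 microM and DMSO.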
ELG1 DNA repair: ELG1-dependent DNA repair inhibition; HEK293T ELG1-luciferase reporter, luminescence, 16 h; DNA damage induced by 5-fluorouridine; Potency, µM (top dose mostly 46.1 µM), most hits filed as inhibitors; 2.3% of 330,000 active; also: nearly all actives have a fitted effect of over 55% in size
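Luminescence from the luciferase reporter, measured 30 min after ONE-Glo reagent at room temperature, was the read-out. Beforehand, 2,000 cells per well were exposed for 16 hr at 37 °C to 5-fluorouridine together with compound or vehicle.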
RORg inh: blocks mouse ROR gamma transcriptional activity | P51450 | Drosophila S2 Gal4-RORgamma UAS-luciferase reporter, 20 h | 5.4% of 310,000 active | Potency, µM (titrated, usually from 53.6 µM), hits mostly inhibitors; also: nearly all actives have a fitted effect of over 60% in size
Target sequence (P51450 whole entry, looked up, the tested form may be a part): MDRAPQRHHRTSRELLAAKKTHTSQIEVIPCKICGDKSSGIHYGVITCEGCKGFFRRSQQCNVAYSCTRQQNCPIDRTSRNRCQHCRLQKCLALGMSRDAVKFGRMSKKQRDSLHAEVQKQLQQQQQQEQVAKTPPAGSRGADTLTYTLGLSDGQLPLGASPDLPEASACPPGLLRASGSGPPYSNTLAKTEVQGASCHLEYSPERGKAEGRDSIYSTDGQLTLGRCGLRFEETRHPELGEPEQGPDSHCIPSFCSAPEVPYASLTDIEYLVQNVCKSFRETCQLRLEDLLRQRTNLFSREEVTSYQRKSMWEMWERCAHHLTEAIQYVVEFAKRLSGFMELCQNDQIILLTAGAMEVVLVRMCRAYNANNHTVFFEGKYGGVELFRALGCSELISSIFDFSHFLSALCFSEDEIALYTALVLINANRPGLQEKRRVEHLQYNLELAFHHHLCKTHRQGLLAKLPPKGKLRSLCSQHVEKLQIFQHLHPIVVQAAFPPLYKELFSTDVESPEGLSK
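Stably transfected Drosophila Schneider cells are the test system, with ROR gamma fused to Gal4 and luciferase under UAS control; luminescence is read after 20 hr of 700 uM copper sulfate induction at ambient temperature.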
Giardia killer: kills Giardia lamblia. Giardia lamblia trophozoite viability. activity change, % at 7.66 µM, hits read low. 0.15% of 340,000 active; in the data active = activity change below about -80%; inconclusive = between about -30% and that limit;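 also: parasites exposed to compound for two days anaerobically before the ATP read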
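Anaerobic 48 hrs incubation at 37 deg C of 100 trophozoites/well with test compounds; ATPLite 1-Step luminescence, 15-30 min RT, reports cellular ATP as viability.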
p53 reactivator: re-activators of mutant p53; Potency, µM (top dose mostly 92.2 µM), hits mostly activators; 0.063% of 320,000 active; AID 504706; H1299 p53-A138V BP100-luciferase reporter, luminescence, 24 h; also: nearly all actives have a fitted effect of over 45% in size
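H1299 (p53-null), stable ts p53-A138V + BP100-Luc; 1000 cells/well, Opti-MEM/10% FBS; cpd 4 pt, 1:5; 24 h, 37 deg C, 5% CO2; detection reagent 10 min RT; luminescence.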
Numbers stand for hits; . = inactive; ? = inconclusive; / = not tested or not shown; [ ] = dose if it differs, or a comment. This is a sample that favours compounds with a hit; in the whole collection about 7.6% have one here. Unless noted, calls follow the shape of the dose curve; as a rule, active = well fitted curve in the direction sought with a large enough effect; inconclusive = small, poorly fitted or top-dose-only effect, or another doubt; inactive = no such curve, though single readings can be large; an effect the other way counts as inactive or inconclusive.

SMILES	VP16 counter	BRCA1 expr up	ELG1 DNA repair	RORg inh	Giardia killer	p53 reactivator
COc1cc(/C=N/NC(=O)c2ccncc2)ccc1OCc1cnc(Cl)s1	.	.	?	.	.	.
COC(=O)c1ccc2c(=O)n(Cc3ccc(C(=O)NCCCN4CCOCC4)cc3)c(=S)[nH]c2c1	.	.	.	.	.	.
Cc1ccc(C)c2[nH]c(=O)c(CN(CC3CCCO3)C(=O)NC3CCCCC3)cc12 (configuration not stated)	.	.	8.2µM	.	.	.
COc1ccc(-c2noc(-c3csc([C@@H]4C[C@H](O)[C@@H](CO)O4)n3)n2)cc1OC	/	14µM	/	/	/	/
CCOC(=O)c1c(-c2ccccc2)csc1NC(=O)c1cc(S(=O)(=O)N2CCOCC2)ccc1C	.	.	10.3µM	.	.	.
COc1ccc(-c2nc3cnc(Nc4ccccc4)nc3n(CCC#N)c2=O)cc1	.	/	/	.	/	/
CCOC(=O)C(Cc1ccccc1)NC(=O)CCc1c(C)nc2ncnn2c1C (configuration not stated)	.	.	.	.	.	.
COc1ccc(-c2nc(CSCC(=O)NCc3ccc4c(c3)OCO4)c(C)o2)cc1	12.6µM	.	?	12.6µM	.	.
CC(=O)n1nc(-c2ccc(C)cc2)nc1NCc1ccc(F)cc1	.	3.2µM	?	.	.	?
O=[N+]([O-])c1cc(-c2nnc(Nc3ccccc3)c3ccccc23)ccc1N1CCOCC1	.	.	18.4µM	.	.	.
CCCC(=O)NCCc1cc2ccc(C)c(C)c2[nH]c1=O	.	.	.	.	.	.
CCc1nc2c(OCc3ccc(C(=O)OC)cc3)cccn2c1N(C)C(=O)CC(C)C	/	.	/	/	/	/
Cc1ccc(S(=O)(=O)CCC(=O)NCc2ccc(Cl)cc2)cc1	.	.	.	.	.	.
COc1cnc(-c2ccccn2)nc1Sc1ccccc1	11µM	.	?	2.5µM	.	.
O=C(CN1C(=O)COc2ccc(S(=O)(=O)Nc3ccccc3)cc21)NCc1ccccc1Cl	/	.	/	/	/	/
Cc1ccc2nc(CCl)[n+]([O-])c(-c3ccccc3)c2c1	.	.	.	?	.	/
O=C(CN1C(=O)S/C(=C\c2ccccc2)C1=O)NC1CCS(=O)(=O)C1 (configuration not stated)	.	.	.	.	.	.
COc1ccc2nc(C)cc(N/N=C/c3ccccc3)c2c1	/	.	.	/	.	.
CCOC(=O)CC1=C(C(=O)OCC)C(c2ccc(OC)cc2OC)C(C#N)=C(N)O1 (configuration not stated)	.	.	.	.	.	.
Cn1c(/C=N/NC(=O)c2ccccc2)nc2ccccc21	.	.	.	13µM	.	.
O=C(O)CSc1c2c(nc3cc(C(=O)N4CCCC4)ccc13)CCCC2	.	.	.	.	.	.
COc1ccc2c(c1)c(CC(=O)Nc1ccc(C(C)=O)cc1)c(C)n2C(=O)c1ccc(Cl)cc1	.	.	11.6µM	.	.	.
COc1cc2c(cc1NC(=O)/C=C/c1cc(OC)c(OC)c(OC)c1)oc1ccccc12	.	.	5.8µM	.	.	.
CCN(CC)S(=O)(=O)c1cccc(C(=O)N/N=C/c2ccc([N+](=O)[O-])o2)c1	?	.	?	10µM	.	.
O=[N+]([O-])c1cccc(NC(=S)N2CCc3ccccc32)c1	?	.	13µM	?	.	?
CN(c1ccccc1)S(=O)(=O)c1ccc(NC(=O)c2cccs2)cc1	.	.	.	.	.	.
COc1ccc2cc(CN(CC3CCCO3)C(=O)Nc3ccccc3OC)c(=O)[nH]c2c1 (configuration not stated)	.	.	7.3µM	.	.	.
Cc1cc(-c2nc3c4c5c(sc4[nH]c(=O)n3n2)CCC5)c(C)o1	.	.	.	.	.	.
CC(C)c1ccc(NC(=S)NN2C(C)CCCC2C)cc1 (configuration not stated)	6.31µM	.	.	1.58µM	.	.
